# Reference: the supplement of paper PMC8728848
# The sample as a whole holds a higher share of the strongest signals than the screen did.
# Columns and labels:
# Assay in all cases: glycan array binding signal (z-score within array); higher = stronger binding
# Settings in all cases: glycan notation: IUPAC condensed, linker removed
# [1] = biological target: Fuc(a1-2)Gal(b1-3)GalNAc(b1-3)Gal(a1-4)Gal(b1-4)Glc
# Outline: (§1)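 Glycan array binding is given as a within-array Z-score, which can be read as non-binding when negative. The arrays, 3228 of them, came from the Consortium for Functional Glycomics database and were retained only where the protein sequence was available. Z-scores were averaged across arrays of the same protein sequence at different concentrations or buffers and across linkers.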
# [2] = biological target: Fuc(a1-2)Gal(b1-3)[Fuc(a1-4)]GlcNAc
# Outline: as §1
# [3] = biological target: Fuc(a1-2)[Gal(a1-3)]Gal(b1-3)GlcNAc(b1-2)Man(a1-3)[Fuc(a1-2)[Gal(a1-3)]Gal(b1-3)GlcNAc(b1-2)Man(a1-6)]Man(b1-4)GlcNAc(b1-4)GlcNAc
# Outline: as §1
# [4] = biological target: Fuc(a1-2)[GalNAc(a1-3)]Gal
# Outline: as §1
# [5] = biological target: Fuc(a1-2)[GalNAc(a1-3)]Gal(b1-4)GlcNAc(b1-3)Gal(b1-4)GlcNAc(b1-3)Gal(b1-4)GlcNAc
# Outline: as §1
# [6] = biological target: Fuc(a1-3)[Gal(b1-4)]GlcNAc(b1-4)Gal(b1-4)[Fuc(a1-3)]GlcNAc(b1-4)Gal(b1-4)[Fuc(a1-3)]GlcNAc
# Outline: as §1
# [7] = biological target: Fuc(a1-3)[Gal(b1-4)]GlcNAc6S
# Outline: as §1
# [8] = biological target: Fuc(a1-3)[Gal3S(b1-4)]GlcNAc6S
# Outline: as §1
# [9] = biological target: Fuc(a1-3)[Neu5Ac(a2-3)]Gal(b1-4)GlcNAc(b1-3)GalNAc
# Outline: as §1
# [10] = biological target: Gal(a1-3)Gal(b1-4)[Fuc(a1-3)]GlcNAc
# Outline: as §1
# [11] = biological target: Gal(a1-3)Gal(b1-4)[Fuc(a1-3)]GlcNAc(b1-2)Man(a1-3)[Gal(a1-3)Gal(b1-4)[Fuc(a1-3)]GlcNAc(b1-2)Man(a1-6)]Man(b1-4)GlcNAc(b1-4)GlcNAc
# Outline: as §1
# [12] = biological target: Gal(a1-4)Gal(b1-4)GlcNAc(b1-3)Gal(b1-4)Glc
# Outline: as §1
# Gal(b1-3)GalNAc = biological target: Gal(b1-3)GalNAc
# Outline: as §1
# [13] = biological target: Gal(b1-3)GalNAc(b1-4)Gal(b1-4)Glc
# Outline: as §1
# [14] = biological target: Gal(b1-4)GlcNAc(b1-2)Man(a1-6)Man(b1-4)GlcNAc(b1-4)GlcNAc
# Outline: as §1
# [15] = biological target: Gal(b1-4)GlcNAc(b1-3)Gal(b1-4)GlcNAc(b1-3)Gal(b1-4)GlcNAc
# Outline: as §1
# Gal3S(b1-4)GlcNAc = biological target: Gal3S(b1-4)GlcNAc
# Outline: as §1
# Gal3S4S(b1-4)GlcNAc = biological target: Gal3S4S(b1-4)GlcNAc
# Outline: as §1
# GlcA(b1-6)Gal = biological target: GlcA(b1-6)Gal
# Outline: as §1
# [16] = biological target: GlcNAc(a1-4)Gal(b1-4)GlcNAc(b1-3)Gal(b1-4)Glc
# Outline: as §1
# [17] = biological target: GlcNAc(a1-4)Gal(b1-4)GlcNAc(b1-3)Gal(b1-4)GlcNAc
# Outline: as §1
# [18] = biological target: GlcNAc(a1-4)Gal(b1-4)GlcNAc(b1-3)Gal(b1-4)[Fuc(a1-3)]GlcNAc(b1-3)Gal(b1-4)[Fuc(a1-3)]GlcNAc
# Outline: as §1
# [19] = biological target: GlcNAc(b1-4)GlcNAc(b1-4)GlcNAc(b1-4)GlcNAc(b1-4)GlcNAc(b1-4)GlcNAc
# Outline: as §1
# [20] = biological target: Man(a1-2)Man(a1-3)[Man(a1-6)]Man(a1-6)[Man(a1-2)Man(a1-3)]Man(b1-4)GlcNAc(b1-4)GlcNAc
# Outline: as §1
# [21] = biological target: Neu5Ac(a2-3)Gal(b1-4)[Fuc(a1-3)]GlcNAc
# Outline: as §1
# [22] = biological target: Neu5Ac(a2-3)Gal(b1-4)[Fuc(a1-3)]GlcNAc(b1-6)[Gal(b1-3)]GalNAc
# Outline: as §1
# [23] = biological target: Neu5Ac(a2-3)Gal(b1-4)[Fuc(a1-3)]GlcNAc(b1-6)[Neu5Ac(a2-3)Gal(b1-3)]GalNAc
# Outline: as §1
# Neu5Ac(a2-3)GalNAc = biological target: Neu5Ac(a2-3)GalNAc
# Outline: as §1
# [24] = biological target: Neu5Ac(a2-6)Gal(b1-4)GlcNAc6S
# Outline: as §1
# [25] = biological target: Neu5Ac(b2-6)Gal(b1-4)GlcNAc
# Outline: as §1
binder,measurement,setting,value
"Eap (Staphylococcus aureus), A0A7L5PYT7 (protein) MKFKSLITTTLALGVLASTGANFNNNEAAAAAKPLDKSSSSLHHGYSKVHVPYAITVNGTSQNILSSLTFNKNQNISYKDLEDRVKSVLKSDRGISDIDLRLSKQAKYTVYFKNGTKKVIDLKAGIYTADLINTSEIKAININVDTKKQVEDKKKDKANYQVPYTITVNGTSQNILSNLTFNKNQNISYKDLEDKVKSVLESNRGITDVDLRLSKQAKYTVNFKNGTKKVIDLKSGIYTANLINSSDIKSININVDTKKHIENKAKRNYQVPYSINLNGTSTNILSNLSFSNKPWTNYKNLTSQIKSVLKHDRGISEQDLKYAKKAYYTVYFKNGGKRILQLNSKNYTANLVHAKDVKRIEITVKTGTKAKADRYVPYTIAVNGTSTPILSDLKFTGDPRVGYKDISKKVKSVLKHDRGIGERELKYAKKATYTVHFKNGTKKVININSNISQLNLLYVQDIKKIDIDVKTGTKAKADSYVPYTIAVNGTSTPILSKLKISNKQLISYKYLNDKVKSVLKSERGISDLDLKFAKQAKYTVYFKNGKKQVVNLKSDIFTPNLFSAKDIKKIDIDVKQYTKSKKNK",glycan array binding signal (z-score),[1],0.012
same,glycan array binding signal (z-score),[2],-0.514
same,glycan array binding signal (z-score),[3],-0.498
same,glycan array binding signal (z-score),[4],-0.319
same,glycan array binding signal (z-score),[5],3.63
same,glycan array binding signal (z-score),[6],-0.587
same,glycan array binding signal (z-score),[7],1.35
same,glycan array binding signal (z-score),[8],4.89
same,glycan array binding signal (z-score),[9],3.33
same,glycan array binding signal (z-score),[10],-0.392
same,glycan array binding signal (z-score),[11],-0.414
same,glycan array binding signal (z-score),[12],-0.4
same,glycan array binding signal (z-score),Gal(b1-3)GalNAc,-0.063
same,glycan array binding signal (z-score),[13],-0.183
same,glycan array binding signal (z-score),[14],-0.437
same,glycan array binding signal (z-score),[15],-0.513
same,glycan array binding signal (z-score),Gal3S(b1-4)GlcNAc,-0.007
same,glycan array binding signal (z-score),Gal3S4S(b1-4)GlcNAc,1.97
same,glycan array binding signal (z-score),GlcA(b1-6)Gal,-0.24
same,glycan array binding signal (z-score),[16],4.14
same,glycan array binding signal (z-score),[17],4.58
same,glycan array binding signal (z-score),[18],8.99
same,glycan array binding signal (z-score),[19],-0.455
same,glycan array binding signal (z-score),[20],-0.331
same,glycan array binding signal (z-score),[21],-0.563
same,glycan array binding signal (z-score),[22],-0.08
same,glycan array binding signal (z-score),[23],-0.297
same,glycan array binding signal (z-score),Neu5Ac(a2-3)GalNAc,-0.425
same,glycan array binding signal (z-score),[24],-0.392
same,glycan array binding signal (z-score),[25],-0.365
